Bioassay records from PubChem BioAssay.
In the library only some 2.3% were active in any assay of this set; here they are far more common.
Nrf2 inh – blocks Nrf2 signaling. A549 ARE-Fluc reporter, luciferase luminescence, 18-24 h. Potency, µM (titrated, usually from 46 µM), without a hit: at the highest dose activity change, negative = inhibition, usual class: inhibitors. hit rate 2.1% among 360,000. AID 504444; also: potency is read from the fitted curve at half-maximal effect; % is scaled to controls: 0 for no effect and ±100 for the full control effect; nearly all actives have a fitted effect of over 60% in size
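Quantitative HTS in A549 cells stably bearing an antioxidant response element-firefly luciferase construct. Inhibition of Nrf2-driven transcription was scored by luminescence after 18-24 h of compound exposure at 37 °C.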
Giardia kill – Giardia lamblia killing | Giardia lamblia trophozoite viability | activity change, % at 7.66 µM, hits read low | hit rate 0.15% among 340,000 | AID 540267; in the data active = activity change below about -80%; inconclusive = between about -30% and that limit;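 also: parasites exposed to compound for two days anaerobically before the ATP read; % is scaled to controls: 0 for no effect and ±100 for the full control effect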
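ATP-content bioluminescence gauges trophozoite survival. Cells (100/well) receive compound and incubate anaerobically for 48 hrs at 37 deg C; detection reagent follows for 15-30 min at room temperature.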
A549 tox – counter-screen for Nrf2 inhibitors: cytotoxicity in A549 cells | A549 ARE-Fluc cells, CellTiter-Fluor viability, 18-24 h | Potency, µM (titrated, usually from 46 µM), for the others: top-dose activity change, negative = cytotoxicity, usual class: inhibitors | hit rate 0.16% among 390,000; also: potency is read from the fitted curve at half-maximal effect; % is scaled to controls: 0 for no effect and ±100 for the full control effect
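A549 ARE_Fluc cells in 5% FBS OPTI-MEM were exposed to compounds in concentration-response for 18-24 h at 37 deg C. Viability was read by CellTiter-Fluor fluorescence (Ex 405/Em 525) after 30 min, before the luciferase read.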
Nrf2 ARE act – activates Nrf2 signaling; Potency, µM (series often up to 46.1 µM), for inactives: top-dose activation, actives largely listed as activators; AID 624171; AREc32 ARE-luciferase reporter (MCF7-derived line), luminescence, 24 h; hit rate 0.31% among 410,000; also: potency is read from the fitted curve at half-maximal effect; % of control where 0% means no effect; nearly all actives have a fitted effect of over 65% in size
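Luminescent ARE reporter assay in AREc32_Fluc cells: overnight plating at 37 deg C, 24 hr compound incubation, Steady-Glo added, 30 min RT before reading.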
Anesthetic bind – binds horse apoferritin like a general anesthetic | P02791 | apoferritin/1-aminoanthracene competitive binding, fluorescence | Potency, µM (titrated, usually from 77.5 µM), without a hit: at the top dose activity change, negative = displacement, usual class: inhibitors | hit rate 0.074% among 350,000 | AID 485281; also: potency is read from the fitted curve at half-maximal effect; % is scaled to controls: 0 for no effect and ±100 for the full control effect; nearly all actives have a fitted effect of over 20% in size
Target sequence (P02791 2-175 limits assumed): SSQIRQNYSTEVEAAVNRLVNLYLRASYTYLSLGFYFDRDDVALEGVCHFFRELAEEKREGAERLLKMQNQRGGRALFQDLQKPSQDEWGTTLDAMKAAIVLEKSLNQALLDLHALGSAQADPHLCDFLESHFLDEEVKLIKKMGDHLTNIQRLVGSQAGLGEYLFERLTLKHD
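Apoferritin-based anesthetic binding model; compound displacement of fluorescent 1-AMA measured as endpoint fluorescence after 10 minutes at room temperature, scaled to free-ligand and complex controls.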
mIDH1 inhibitor – inhibitors of human mutant IDH1 R132H; AID 602179; O75874; Potency, µM (titrated, usually from 76.6 µM), inactives show top-dose activity change, negative = inhibition, usual class: inhibitors; IDH1-R132H enzyme, NADPH consumption, diaphorase/resazurin fluorescence; hit rate 0.093% among 390,000; also: potency is read from the fitted curve at half-maximal effect; % is scaled to controls: 0 for no effect and ±100 for the full control effect; nearly all actives have a fitted effect of over 65% in size
Target sequence (O75874 whole entry R132H, stated change not applied): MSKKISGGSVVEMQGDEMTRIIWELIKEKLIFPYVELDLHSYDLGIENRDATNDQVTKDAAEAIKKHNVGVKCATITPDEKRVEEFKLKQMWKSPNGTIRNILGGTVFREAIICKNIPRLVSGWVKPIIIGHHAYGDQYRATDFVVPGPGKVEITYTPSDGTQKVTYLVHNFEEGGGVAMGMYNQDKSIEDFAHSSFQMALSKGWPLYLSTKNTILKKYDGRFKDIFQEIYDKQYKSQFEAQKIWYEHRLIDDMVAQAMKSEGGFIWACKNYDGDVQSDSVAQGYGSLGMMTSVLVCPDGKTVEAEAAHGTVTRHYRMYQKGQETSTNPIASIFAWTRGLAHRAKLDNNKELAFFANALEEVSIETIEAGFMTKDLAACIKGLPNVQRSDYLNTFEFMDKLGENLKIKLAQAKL
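IDH1-R132H (0.5 ug/mL) preincubated 30 min with compound, then NADPH (0.016 mM) and alpha-KG (2 mM) added; 80 min at RT, pH 7.5. Remaining NADPH coupled via diaphorase/resazurin to fluorescence (540/590 nm); concentration-response curves normalized to no-enzyme control.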
Resorufin autofl – counter-screen for mutant IDH1 inhibitors: fluorescence interference; shares compounds with mIDH1 inhibitor; Resorufin detection reagent fluorescence interference, cell-free; inhibition of signal, % at 51.2 µM; 750 tested, under 10 active; AID 623980;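 also: 0% = wells with normal resorufin and full inhibition = wells lacking resorufin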
IDH1 WT – wild-type IDH1 (human) inhibition counterscreen; shares compounds with mIDH1 inhibitor; AID 623995; Potency, µM (titrated, usually from 115 µM), for the others: at the top dose activity change, negative = inhibition, actives largely listed as inhibitors; hit rate 9% among 750; WT IDH1 enzyme, NADPH diaphorase/resazurin fluorescence;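 also: potency is read from the fitted curve at half-maximal effect; 0% = full WT IDH1 enzyme control and full inhibition = no enzyme wells; nearly all actives have a fitted effect of over 55% in size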
Target sequence (O75874 whole entry, looked up): as the sequence (O75874 whole entry R132H, stated change not applied) above, with H132R counted along it
mIDH1 confirm – confirmation of human mutant IDH1 inhibitors. shares compounds with mIDH1 inhibitor. IDH1 R132H enzyme, NADPH diaphorase/resazurin fluorescence. Potency, µM (titrated, usually from 76.6 µM), for inactives: at the highest dose activity change, negative = inhibition, actives largely listed as inhibitors. hit rate 83% among 750. AID 624002; also: potency is read from the fitted curve at half-maximal effect; nearly all actives have a fitted effect of over 50% in size
Numbers without * were called inactive; ? = inconclusive; . = no result shown; ! = repeats disagree; [ ] = dose if it differs, or a comment. Unless noted, calls follow the shape of the dose curve; as a rule, active = well fitted curve in the direction sought with a large enough effect; inconclusive = small, poorly fitted or top-dose-only effect, or another doubt; inactive = no such curve, though single readings can be large; an effect the other way counts as inactive or inconclusive.

SMILES | Nrf2 inh | Giardia kill | A549 tox | Nrf2 ARE act | Anesthetic bind | mIDH1 inhibitor | Resorufin autofl | IDH1 WT | mIDH1 confirm
CCCCCCCCOC(=O)C1=C(C)Nc2nnnn2C1c1cccs1 (stereo unspecified) | ? | -1 | -12% | -2% | ? | 6% | . | . | .
CSC1=NC(=O)/C(=C\c2cccc3ccccc23)S1 | -1% | -5 | -3% | 9% | ? | 58µM* | -5 | 71µM* | 22µM*
CC(=O)N1CCc2c(sc3c2c(=O)n(CCc2ccccc2)c(=O)n3Cc2ccccc2C)C1 | 18µM* | . | -29% | 0% | -16% | 13µM* | -11 | 1% | 11µM*
CC[C@H](C)[C@H](NC(=O)[C@H](CC(C)C)NC(=O)[C@@H](N)CO)C(=O)NCC(=O)N[C@@H](CCCCN)C(=O)N[C@H](C(=O)O)C(C)C | . | . | . | . | 4% | . | . | . | .
Cc1ccsc1C1Nc2ccc3ncccc3c2C2=C1C(=O)CC(C)(C)C2 (stereo unspecified) | 10% | -6 | -25% | 9% | ? | ? | -19 | ? | 2.8µM*
Brc1ccc2c(c1)C(c1cccs1)=NNC(c1cccnc1)=N2 | ? | 9 | ? | -1% | -12% | 29µM* | -10 | -4% | 22µM*
O=C(NC1CCCC1)C(c1ccccc1)N(Cc1ccco1)C(=O)Cc1cccs1 (stereo unspecified) | -6% | -3 | -6% | -1% | -11% | ? | -5 | 2% | 28µM*
COc1ccccc1NS(=O)(=O)c1ccc2oc(SCC(C)=O)nc2c1 | ? | -2 | -5% | 3% | 0% | -1% | . | . | .
CC(=O)N1CCc2c(sc3c2c(=O)n(-c2ccccc2Cl)c(=O)n3Cc2cccc(C)c2)C1 | . | . | -12% | 8% | ? | 32µM* | 1 | 20µM* | 16µM*
Cc1ccc(CN2CCSc3ccc(C(=O)N4CCN(c5ncccn5)CC4)cc32)cc1 | ? | -2 | -19% | 0% | -11% | ? | 6 | 3% | 16µM*
Clc1ccc(-c2ccnc(-n3cccc3)n2)s1 | 21% | -6 | 4% | ? | -15% | 0% | . | . | .
COc1cccc(CNC(=O)C(C)n2c(=O)cc(-c3ccccc3)c3c(C)nn(C)c32)c1 (stereo unspecified) | ? | . | -1% | 1% | -2% | 7% | . | . | .
CCOc1ccc(-n2c(SCc3ccc(C(=O)OC)o3)nc3c([nH]c4ccccc43)c2=O)cc1 | . | . | 8% | 1% | -11% | -15% | . | . | .
COc1cc2c(-c3cc(Br)ccc3O)nc3c(c(C)nn3-c3ccccc3)c2cc1OC | -12% | . | -6% | -1% | -7% | -10% | . | . | .
Cc1ccc(S(=O)(=O)c2c(Nc3ccccc3)sc(C(=O)c3ccc4c(c3)OCO4)c2N)cc1 | . | . | 0% | -2% | 143% | -12% | . | . | .
COc1ccc(C(=O)N(Cc2ccccc2)Cc2cc3cc4c(cc3[nH]c2=O)OCCO4)cc1 | . | 4 | -3% | 0% | -8% | -2% | . | . | .
COc1ccc(CCNC(=O)C(=O)NCC(c2cccnc2)N2CCN(c3ccccc3)CC2)cc1 (stereo unspecified) | 12% | . | 3% | 0% | 56% | 32% | . | . | .
CCC(C)N(C(=O)CSc1ncnc2sccc12)C1CCS(=O)(=O)C1 (stereo unspecified) | -23% | 2 | -2% | 0% | . | -2% | . | . | .
COc1cc(OC)c(NC(=O)c2cnn(-c3ccccc3)c2-n2cccc2)cc1Cl | 3% | . | 11% | 0% | -13% | 40µM* | -8 | -2% | 7.1µM*
O=C(NC1CCCCC1)C(c1ccc(F)cc1)N(C(=O)c1cccs1)c1ccc2c(c1)OCO2 (stereo unspecified) | 1% | -7 | -2% | -1% | -7% | ? | 0 | -9% | 7.9µM*
COc1ccc(-c2csc3nc(C)nc(N4CCCCC4)c23)cc1OC | -20% | 1 | -1% | 16µM* | -21% | ? | -7 | 4% | 32µM*
CC(c1ccccc1)n1c(-c2cccs2)nc2c(c(=O)c3ccccc3n2C)c1=O (stereo unspecified) | 5% | 13 | -1% | 0% | 4% | 32µM* | 2 | 20% | 7.9µM*
Cc1cc(/C=N/n2c(COc3ccccc3)nc3ccccc3c2=O)c(O)c([N+](=O)[O-])c1 | ? | -18 | -9% | 5% | 6% | ? | 6 | 4% | 32µM*
Cc1cc(-n2c(=S)sc3c(=O)n(-c4ccc(F)cc4)c(SCC(=O)O)nc32)ccc1Cl | -17% | 21 | 0% | -1% | -7% | 26µM* | -20 | ? | 7.9µM*
Cc1noc(NS(=O)(=O)c2ccc(NS(=O)(=O)c3ccc(C(C)(C)C)cc3)cc2)c1C | . | . | . | -2% | . | 40µM* | 9 | -7% | 11µM*
SMILES | Nrf2 inh | Giardia kill | A549 tox | Nrf2 ARE act | Anesthetic bind | mIDH1 inhibitor | Resorufin autofl | IDH1 WT | mIDH1 confirm
CC1(c2ccccc2)O[C@@H]2C[C@H]3[C@@H]4CCC5=CC(=O)C=C[C@]5(C)[C@@]4(F)[C@@H](O)C[C@]3(C)[C@]2(C(=O)CO)O1 (stereo partly specified) | 0.026µM* | 39 | -5% | 3% | -22% | 29µM* | -6 | -14% | 5µM*
COc1cc(C2CC(=O)Nc3cc4c(cc32)OCCO4)cc(Br)c1OC (stereo unspecified) | ? | . | 2% | 0% | -8% | -16% | . | . | .
O=C1NC[C@H](CCCCN2CCN(CCc3ccccc3)C(=O)C2=O)N(CCc2ccccc2)C1=O | . | . | . | 0% | . | . | . | . | .
O=C(N/N=C/c1ccc(Cl)cc1Cl)c1ccncc1 | 1% | -1 | -1% | 0% | -23% | 3% | . | . | .
O=C(NC1CCCCC1)N(Cc1ccc(F)cc1)Cc1nc2ccccc2c(=O)[nH]1 | ? | 21 | -7% | -1% | -5% | ? | 0 | 10% | 28µM*
COc1ccc2cc3cc(C(=O)Nc4cc(OC)c(OC)c(OC)c4)oc3nc2c1 | ? | 2 | -11% | -1% | 169% | 0% | . | . | .
CCn1c(=N)n(CC(=O)c2cccc([N+](=O)[O-])c2)c2ccccc21 | ? | -27 | 0% | ? | -8% | 1% | . | . | .
O=c1c2ccccc2nc(/C=C/c2cccnc2)n1CCc1ccccc1 | -19% | -2 | -6% | 8% | 0% | 52µM* | 2 | -25% | 45µM*
CCOC(=O)C1CCN(C(c2cccnc2)c2c(NC(=O)c3ccco3)sc(C)c2C)CC1 (stereo unspecified) | 15µM* | 0 | -14% | 6% | -17% | ? | 1 | -3% | 28µM*
